# Laboratory results: article PMC7862700, “An all-to-all approach to the identification of sequence-specific readers for epigenetic DNA modifications on cytosine”
# Assays:
# Assay in all cases: DAPPL (digital affinity profiling via proximity ligation, sequencing); 10 mM Tris-HCl pH 7.5, 50 mM NaCl, 1 mM DTT, 4% glycerol, room temperature, 30 min; GST-TFs on glutathione beads, 16-mer random dsDNA library, 0.1% formaldehyde crosslink after washing; high values mean tight binding
# [1] = biological target: T1, FEV (Homo sapiens, UniProt Q99581 1-238); conditions: protein: recombinant; tags: N-terminal GST; dsDNA, one strand shown
# T1 sequence: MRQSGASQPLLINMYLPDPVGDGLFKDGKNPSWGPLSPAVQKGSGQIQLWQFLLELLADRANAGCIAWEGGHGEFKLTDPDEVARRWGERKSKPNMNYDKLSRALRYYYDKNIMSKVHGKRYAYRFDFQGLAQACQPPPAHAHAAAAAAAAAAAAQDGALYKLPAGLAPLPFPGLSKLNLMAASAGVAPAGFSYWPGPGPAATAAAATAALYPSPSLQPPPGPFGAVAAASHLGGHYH
# Outline: (§1)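 Binding signal is given per hexamer as its read frequency for a factor divided by its frequency in the tag-only sample. GST-fused human transcription factors were expressed in yeast, captured on glutathione beads, barcoded with DNA and pooled with that sample, then incubated with 200 nmole of a 16-mer random double-stranded DNA library in Tris/NaCl/DTT/glycerol buffer for 30 min at room temperature. The pools were then washed, crosslinked, proximity-ligated, amplified by PCR and sequenced on an Illumina NextSeq500.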
# [2] = biological target: ETV5 (Homo sapiens, UniProt P41161 1-510); conditions: protein: recombinant; tags: N-terminal GST; dsDNA, one strand shown
# Chain of ETV5 (P41161 whole entry): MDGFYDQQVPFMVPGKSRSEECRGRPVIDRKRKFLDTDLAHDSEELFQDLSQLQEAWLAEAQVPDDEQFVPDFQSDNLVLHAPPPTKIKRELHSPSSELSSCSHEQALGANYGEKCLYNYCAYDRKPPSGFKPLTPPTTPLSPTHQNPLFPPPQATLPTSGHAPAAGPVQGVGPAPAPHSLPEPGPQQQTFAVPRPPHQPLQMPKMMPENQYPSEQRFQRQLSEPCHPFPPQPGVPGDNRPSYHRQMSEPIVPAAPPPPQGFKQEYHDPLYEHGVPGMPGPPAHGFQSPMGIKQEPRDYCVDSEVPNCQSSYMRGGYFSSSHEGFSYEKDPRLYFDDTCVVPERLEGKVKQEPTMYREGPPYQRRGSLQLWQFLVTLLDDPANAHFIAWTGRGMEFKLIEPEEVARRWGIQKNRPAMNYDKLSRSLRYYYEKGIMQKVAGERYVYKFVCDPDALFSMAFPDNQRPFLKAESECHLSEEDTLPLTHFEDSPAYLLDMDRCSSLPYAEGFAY
# Outline: as §1
# [3] = biological target: HSF1 (Homo sapiens, UniProt Q00613 1-529); conditions: protein: recombinant; tags: N-terminal GST; chain copies: 3; dsDNA, one strand shown
# Chain of HSF1 (Q00613 whole entry): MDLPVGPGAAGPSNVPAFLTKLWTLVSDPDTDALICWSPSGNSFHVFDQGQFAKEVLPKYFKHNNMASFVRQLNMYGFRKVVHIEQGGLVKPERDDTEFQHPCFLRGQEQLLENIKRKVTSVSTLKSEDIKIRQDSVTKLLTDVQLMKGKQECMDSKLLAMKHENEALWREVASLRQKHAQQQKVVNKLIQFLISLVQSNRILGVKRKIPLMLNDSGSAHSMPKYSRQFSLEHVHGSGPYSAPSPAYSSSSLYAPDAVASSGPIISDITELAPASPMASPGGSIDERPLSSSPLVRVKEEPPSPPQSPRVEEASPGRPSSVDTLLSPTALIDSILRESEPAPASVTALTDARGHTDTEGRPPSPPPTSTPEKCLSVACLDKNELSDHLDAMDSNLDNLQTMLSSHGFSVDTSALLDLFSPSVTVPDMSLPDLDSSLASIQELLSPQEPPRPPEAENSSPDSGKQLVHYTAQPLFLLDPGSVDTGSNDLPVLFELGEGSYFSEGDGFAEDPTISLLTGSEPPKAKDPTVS
# Outline: as §1
# [4] = biological target: T2, SPIC (Homo sapiens, UniProt Q8N5J4 1-248); conditions: protein: recombinant; tags: N-terminal GST; dsDNA, one strand shown
# T2 sequence: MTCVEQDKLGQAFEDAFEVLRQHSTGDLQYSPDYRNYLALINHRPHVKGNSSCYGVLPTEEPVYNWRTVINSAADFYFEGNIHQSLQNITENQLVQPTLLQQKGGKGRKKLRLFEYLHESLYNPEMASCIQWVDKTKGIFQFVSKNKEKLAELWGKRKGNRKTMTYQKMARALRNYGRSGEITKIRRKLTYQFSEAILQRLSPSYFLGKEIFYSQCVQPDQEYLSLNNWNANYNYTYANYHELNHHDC
# Outline: as §1
# [5] = biological target: ELF4 (Homo sapiens, UniProt Q99607 1-663); conditions: protein: recombinant; tags: N-terminal GST; dsDNA, one strand shown
# Chain of ELF4 (Q99607 whole entry): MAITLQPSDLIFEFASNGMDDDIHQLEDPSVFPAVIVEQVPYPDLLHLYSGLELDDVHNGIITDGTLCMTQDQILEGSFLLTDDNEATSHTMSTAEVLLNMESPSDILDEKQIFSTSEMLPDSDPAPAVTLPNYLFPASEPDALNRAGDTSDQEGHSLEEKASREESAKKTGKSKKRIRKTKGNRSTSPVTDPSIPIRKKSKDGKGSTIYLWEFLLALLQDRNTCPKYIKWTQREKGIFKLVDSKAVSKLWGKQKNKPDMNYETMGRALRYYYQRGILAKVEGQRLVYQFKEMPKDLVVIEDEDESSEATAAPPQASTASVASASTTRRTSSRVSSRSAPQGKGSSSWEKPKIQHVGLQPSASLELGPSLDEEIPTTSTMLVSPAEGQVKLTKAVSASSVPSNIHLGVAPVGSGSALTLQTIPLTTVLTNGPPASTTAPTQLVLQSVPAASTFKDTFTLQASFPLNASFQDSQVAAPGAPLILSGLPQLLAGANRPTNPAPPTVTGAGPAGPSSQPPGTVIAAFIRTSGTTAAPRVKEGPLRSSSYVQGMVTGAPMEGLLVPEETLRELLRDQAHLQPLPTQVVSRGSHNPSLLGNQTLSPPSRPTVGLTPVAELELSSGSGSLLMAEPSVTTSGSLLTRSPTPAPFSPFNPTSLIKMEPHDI
# Outline: as §1
# [6] = biological target: T3, ELK4 (Homo sapiens, UniProt P28324-2 1-405); conditions: protein: recombinant; tags: N-terminal GST; dsDNA, one strand shown
# T3 sequence: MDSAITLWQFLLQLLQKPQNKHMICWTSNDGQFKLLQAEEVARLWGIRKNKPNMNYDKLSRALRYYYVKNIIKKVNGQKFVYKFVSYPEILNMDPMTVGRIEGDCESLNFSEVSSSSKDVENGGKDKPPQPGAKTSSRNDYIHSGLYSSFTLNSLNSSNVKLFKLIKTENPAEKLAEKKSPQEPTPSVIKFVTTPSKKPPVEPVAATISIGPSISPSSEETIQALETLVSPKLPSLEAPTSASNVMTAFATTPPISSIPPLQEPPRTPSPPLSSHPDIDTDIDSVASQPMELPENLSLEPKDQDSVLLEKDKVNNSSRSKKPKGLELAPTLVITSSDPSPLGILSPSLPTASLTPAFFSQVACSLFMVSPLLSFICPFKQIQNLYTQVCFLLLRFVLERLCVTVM
# Outline: as §1
# [7] = biological target: T4, ETV2 (Homo sapiens, UniProt O00321 1-342); conditions: protein: recombinant; tags: N-terminal GST; dsDNA, one strand shown
# T4 sequence: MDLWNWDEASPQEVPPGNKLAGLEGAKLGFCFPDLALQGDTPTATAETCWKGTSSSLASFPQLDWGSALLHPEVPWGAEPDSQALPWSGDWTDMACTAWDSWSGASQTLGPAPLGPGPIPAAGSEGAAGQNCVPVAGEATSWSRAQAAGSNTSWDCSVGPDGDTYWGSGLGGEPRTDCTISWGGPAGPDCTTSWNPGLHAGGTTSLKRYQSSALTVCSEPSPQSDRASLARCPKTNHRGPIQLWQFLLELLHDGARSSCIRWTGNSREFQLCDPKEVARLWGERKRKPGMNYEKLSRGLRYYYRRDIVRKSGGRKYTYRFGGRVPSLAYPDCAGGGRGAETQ
# Outline: as §1
# [8] = biological target: T5, ELF3 (Homo sapiens, UniProt P78545 1-371); conditions: protein: recombinant; tags: N-terminal GST; dsDNA, one strand shown
# T5 sequence: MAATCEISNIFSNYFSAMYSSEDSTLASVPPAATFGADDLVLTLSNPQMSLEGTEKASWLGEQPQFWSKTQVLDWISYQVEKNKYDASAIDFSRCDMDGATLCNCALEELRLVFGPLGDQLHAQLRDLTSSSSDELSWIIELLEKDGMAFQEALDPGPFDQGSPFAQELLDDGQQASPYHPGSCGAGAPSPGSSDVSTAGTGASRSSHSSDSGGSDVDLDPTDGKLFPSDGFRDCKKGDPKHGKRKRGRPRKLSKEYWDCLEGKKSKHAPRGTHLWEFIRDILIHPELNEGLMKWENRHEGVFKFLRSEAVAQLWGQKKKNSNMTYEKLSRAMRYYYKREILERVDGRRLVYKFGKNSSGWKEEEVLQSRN
# Outline: as §1
# [9] = biological target: CRX (Homo sapiens, UniProt O43186 1-299); conditions: protein: recombinant; tags: N-terminal GST; dsDNA, one strand shown
# Chain of CRX (O43186 whole entry): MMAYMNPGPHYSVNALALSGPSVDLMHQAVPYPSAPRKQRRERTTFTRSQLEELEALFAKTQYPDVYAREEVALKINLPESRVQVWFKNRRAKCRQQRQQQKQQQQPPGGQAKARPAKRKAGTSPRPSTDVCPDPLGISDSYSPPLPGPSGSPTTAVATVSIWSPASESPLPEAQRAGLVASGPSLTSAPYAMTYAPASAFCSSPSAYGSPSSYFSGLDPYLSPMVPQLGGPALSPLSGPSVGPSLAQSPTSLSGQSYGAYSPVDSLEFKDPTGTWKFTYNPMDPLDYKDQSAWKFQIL
# Outline: as §1
# [10] = biological target: ETV1 (Homo sapiens, UniProt P50549 1-477); conditions: protein: recombinant; tags: N-terminal GST; dsDNA, one strand shown
# Chain of ETV1 (P50549 whole entry): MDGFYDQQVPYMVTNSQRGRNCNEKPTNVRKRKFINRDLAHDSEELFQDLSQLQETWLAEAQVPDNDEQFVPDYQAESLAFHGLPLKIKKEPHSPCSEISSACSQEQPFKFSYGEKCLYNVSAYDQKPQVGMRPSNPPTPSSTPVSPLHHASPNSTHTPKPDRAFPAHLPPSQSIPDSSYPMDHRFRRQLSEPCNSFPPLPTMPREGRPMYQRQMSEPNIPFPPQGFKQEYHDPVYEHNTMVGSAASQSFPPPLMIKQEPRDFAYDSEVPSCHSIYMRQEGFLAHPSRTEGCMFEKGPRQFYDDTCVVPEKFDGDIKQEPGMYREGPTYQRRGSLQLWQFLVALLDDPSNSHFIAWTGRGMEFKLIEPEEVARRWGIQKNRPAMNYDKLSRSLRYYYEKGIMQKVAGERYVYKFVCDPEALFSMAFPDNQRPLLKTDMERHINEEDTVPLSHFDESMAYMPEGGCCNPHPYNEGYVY
# Outline: as §1
# [11] = biological target: T6, ERF (Homo sapiens, UniProt P50548 1-548); conditions: protein: recombinant; tags: N-terminal GST; dsDNA, one strand shown
# T6 sequence: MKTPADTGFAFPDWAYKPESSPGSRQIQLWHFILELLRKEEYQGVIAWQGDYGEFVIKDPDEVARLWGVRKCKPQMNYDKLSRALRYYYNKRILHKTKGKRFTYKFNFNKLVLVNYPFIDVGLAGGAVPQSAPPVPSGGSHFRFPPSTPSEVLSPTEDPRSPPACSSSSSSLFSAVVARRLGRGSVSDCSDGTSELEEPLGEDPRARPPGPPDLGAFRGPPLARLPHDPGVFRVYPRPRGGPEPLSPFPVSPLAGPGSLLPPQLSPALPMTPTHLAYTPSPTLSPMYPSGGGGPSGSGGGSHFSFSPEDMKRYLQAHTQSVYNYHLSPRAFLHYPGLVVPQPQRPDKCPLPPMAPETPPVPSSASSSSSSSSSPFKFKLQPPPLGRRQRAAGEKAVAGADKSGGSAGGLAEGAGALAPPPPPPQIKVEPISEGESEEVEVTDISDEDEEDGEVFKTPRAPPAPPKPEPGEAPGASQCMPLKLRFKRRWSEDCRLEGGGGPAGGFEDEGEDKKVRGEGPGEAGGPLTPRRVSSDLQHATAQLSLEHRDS
# Outline: as §1
# [12] = biological target: T7, ETV3L (Homo sapiens, UniProt Q6ZN32 1-361); conditions: protein: recombinant; tags: N-terminal GST; dsDNA, one strand shown
# T7 sequence: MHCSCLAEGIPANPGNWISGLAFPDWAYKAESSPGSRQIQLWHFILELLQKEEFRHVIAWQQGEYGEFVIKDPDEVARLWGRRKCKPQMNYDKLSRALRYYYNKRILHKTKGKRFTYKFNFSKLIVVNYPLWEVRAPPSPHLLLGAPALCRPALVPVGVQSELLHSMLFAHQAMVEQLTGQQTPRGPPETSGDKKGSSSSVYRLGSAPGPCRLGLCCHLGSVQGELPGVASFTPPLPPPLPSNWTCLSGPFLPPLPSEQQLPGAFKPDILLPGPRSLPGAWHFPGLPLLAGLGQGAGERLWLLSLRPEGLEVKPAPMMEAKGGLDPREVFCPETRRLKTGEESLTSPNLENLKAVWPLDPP
# Outline: as §1
# [13] = biological target: T8, ETS2 (Homo sapiens, UniProt P15036 1-469); conditions: protein: recombinant; tags: N-terminal GST; dsDNA, one strand shown
# T8 sequence: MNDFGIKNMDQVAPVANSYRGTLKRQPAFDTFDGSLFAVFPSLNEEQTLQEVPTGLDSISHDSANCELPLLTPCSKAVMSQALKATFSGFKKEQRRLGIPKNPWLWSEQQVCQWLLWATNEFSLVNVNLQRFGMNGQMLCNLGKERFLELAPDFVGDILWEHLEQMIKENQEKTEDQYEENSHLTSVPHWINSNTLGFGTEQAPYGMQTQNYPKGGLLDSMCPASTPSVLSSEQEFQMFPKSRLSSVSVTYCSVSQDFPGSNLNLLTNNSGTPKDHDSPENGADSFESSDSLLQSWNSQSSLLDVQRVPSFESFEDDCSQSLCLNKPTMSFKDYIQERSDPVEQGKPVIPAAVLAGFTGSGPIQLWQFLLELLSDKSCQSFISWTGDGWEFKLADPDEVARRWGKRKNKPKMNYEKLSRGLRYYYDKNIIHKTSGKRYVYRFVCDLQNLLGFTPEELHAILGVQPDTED
# Outline: as §1
# [14] = biological target: T9, SPDEF (Homo sapiens, UniProt O95238 1-335); conditions: protein: recombinant; tags: N-terminal GST; dsDNA, one strand shown
# T9 sequence: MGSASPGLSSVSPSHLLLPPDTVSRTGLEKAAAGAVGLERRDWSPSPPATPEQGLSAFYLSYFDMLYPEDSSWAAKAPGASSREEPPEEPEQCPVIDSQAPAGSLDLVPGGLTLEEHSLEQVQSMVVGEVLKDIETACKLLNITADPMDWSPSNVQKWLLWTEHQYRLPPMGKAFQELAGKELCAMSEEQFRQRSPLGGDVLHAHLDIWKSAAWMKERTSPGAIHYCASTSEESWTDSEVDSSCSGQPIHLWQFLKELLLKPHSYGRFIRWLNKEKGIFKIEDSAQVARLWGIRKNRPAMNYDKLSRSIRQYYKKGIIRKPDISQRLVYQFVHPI
# Outline: as §1
# [15] = biological target: T10, ETV7 (Homo sapiens, UniProt Q9Y603 1-341); conditions: protein: recombinant; tags: N-terminal GST; dsDNA, one strand shown
# T10 sequence: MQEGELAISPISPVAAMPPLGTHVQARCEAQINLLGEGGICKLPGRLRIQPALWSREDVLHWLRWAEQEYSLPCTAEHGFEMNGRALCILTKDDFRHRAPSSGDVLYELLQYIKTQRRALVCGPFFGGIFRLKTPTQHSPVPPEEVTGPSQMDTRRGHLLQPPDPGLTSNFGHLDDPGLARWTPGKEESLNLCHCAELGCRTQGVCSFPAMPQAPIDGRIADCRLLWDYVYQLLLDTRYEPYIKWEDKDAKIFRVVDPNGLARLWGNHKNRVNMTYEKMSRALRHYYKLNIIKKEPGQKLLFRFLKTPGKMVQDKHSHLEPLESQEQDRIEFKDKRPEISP
# Outline: as §1
# [16] = biological target: T11, ELF5 (Homo sapiens, UniProt Q9UKW6-2 1-255); conditions: protein: recombinant; tags: N-terminal GST; dsDNA, one strand shown
# T11 sequence: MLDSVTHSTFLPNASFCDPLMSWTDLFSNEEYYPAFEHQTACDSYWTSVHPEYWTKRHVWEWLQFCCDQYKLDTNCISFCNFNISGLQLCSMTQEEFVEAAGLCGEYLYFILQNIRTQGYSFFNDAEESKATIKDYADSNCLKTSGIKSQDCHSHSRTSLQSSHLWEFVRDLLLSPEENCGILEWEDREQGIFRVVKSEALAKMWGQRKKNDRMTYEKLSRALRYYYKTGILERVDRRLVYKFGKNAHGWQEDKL
# Outline: as §1
# [17] = biological target: T12, ETV3 (Homo sapiens, UniProt P41162-2 1-143); conditions: protein: recombinant; tags: N-terminal GST; dsDNA, one strand shown
# T12 sequence: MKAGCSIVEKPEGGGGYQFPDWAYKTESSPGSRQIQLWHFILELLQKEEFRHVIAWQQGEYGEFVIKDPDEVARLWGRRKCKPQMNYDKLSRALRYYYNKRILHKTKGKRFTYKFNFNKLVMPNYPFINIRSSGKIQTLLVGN
# Outline: as §1
# [18] = biological target: ETV6 (Homo sapiens, UniProt P41212 1-452); conditions: protein: recombinant; tags: N-terminal GST; dsDNA, one strand shown
# Chain of ETV6 (P41212 whole entry): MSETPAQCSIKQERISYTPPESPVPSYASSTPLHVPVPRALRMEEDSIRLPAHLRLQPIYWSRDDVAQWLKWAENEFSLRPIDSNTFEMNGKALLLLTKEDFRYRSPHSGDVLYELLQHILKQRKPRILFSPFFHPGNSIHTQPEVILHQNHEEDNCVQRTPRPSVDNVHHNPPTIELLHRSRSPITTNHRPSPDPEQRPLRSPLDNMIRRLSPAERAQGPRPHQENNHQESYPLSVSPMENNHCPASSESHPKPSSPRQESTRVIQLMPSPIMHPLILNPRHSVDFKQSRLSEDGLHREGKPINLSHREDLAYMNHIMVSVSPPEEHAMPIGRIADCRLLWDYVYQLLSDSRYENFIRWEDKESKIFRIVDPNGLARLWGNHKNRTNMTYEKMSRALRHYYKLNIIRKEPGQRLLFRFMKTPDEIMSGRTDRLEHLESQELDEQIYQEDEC
# Outline: as §1
sequence,measurement,setting,value
AGCTTA,binding signal,[1],"1.06 fold enrichment (6-mer frequency, TF over GST control)"
same,binding signal,[2],"1.07 fold enrichment (6-mer frequency, TF over GST control)"
same,binding signal,[3],"1.94 fold enrichment (6-mer frequency, TF over GST control)"
same,binding signal,[4],"1.12 fold enrichment (6-mer frequency, TF over GST control)"
same,binding signal,[5],"1.11 fold enrichment (6-mer frequency, TF over GST control)"
same,binding signal,[6],"1.08 fold enrichment (6-mer frequency, TF over GST control)"
same,binding signal,[7],"1.14 fold enrichment (6-mer frequency, TF over GST control)"
same,binding signal,[8],"1.23 fold enrichment (6-mer frequency, TF over GST control)"
same,binding signal,[9],"3.13 fold enrichment (6-mer frequency, TF over GST control)"
same,binding signal,[10],"1.23 fold enrichment (6-mer frequency, TF over GST control)"
same,binding signal,[11],"1.2 fold enrichment (6-mer frequency, TF over GST control)"
same,binding signal,[12],"1.08 fold enrichment (6-mer frequency, TF over GST control)"
same,binding signal,[13],"1.15 fold enrichment (6-mer frequency, TF over GST control)"
same,binding signal,[14],"1.17 fold enrichment (6-mer frequency, TF over GST control)"
same,binding signal,[15],"1.15 fold enrichment (6-mer frequency, TF over GST control)"
same,binding signal,[16],"1.08 fold enrichment (6-mer frequency, TF over GST control)"
same,binding signal,[17],"1.17 fold enrichment (6-mer frequency, TF over GST control)"
same,binding signal,[18],"1.05 fold enrichment (6-mer frequency, TF over GST control)"
